Source: PubChem (National Center for Advancing Translational Sciences (NCATS))
S2 tox: viability counter-screen for ATXN expression inhibitors. S2 cells (HEK-293 line with an ATXN2-luciferase reporter) viability, CellTiter-Fluor protease fluorescence, 24 h. Potency, µM (top dose mostly 56.7 µM), actives largely listed as cytotoxic. 400,000 tested, 0.49% active; note: potency is the fitted concentration of half-maximal effect; nearly all actives have a fitted effect of over 40% in size
MCF10A rereplic: induces DNA re-replication in MCF 10a normal breast cells; 350,000 tested, 2.9% active; MCF 10A DNA re-replication, Hoechst nuclear intensity, 48 h; Potency, µM (doses to about 46.1 µM), without a hit: top-dose activity, positive = re-replication, usual class: activators; AID 624296; note: potency is the fitted concentration of half-maximal effect; % of control where 0% means no effect; nearly all actives have a fitted effect of over 50% in size
IL-1B inflam inh: inflammasome signaling inhibition, IL-1 beta readout | THP-1 LPS/ATP IL-1B secretion, AlphaLISA, 16 h; active compounds read low | activity change, % at 57.5 µM | 360,000 tested, 4.7% active; in the data active = activity change below about -50%; inconclusive = mostly about -30% to -49%; note: % is set by controls: 0 for no effect and ±100 for the full control effect
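THP-1 cells pretreated 1 hr with compounds (up to 57.5 uM final), then stimulated with LPS (250 ng/mL final) plus ATP (1.25 mM final); secreted IL-1B measured by AlphaLISA after 16 hr, decreased signal indicating inhibition.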
ATXN2 expr inh: reduces ATXN2 reporter expression in HEK-293 cells. HEK-293 ATXN2-luciferase reporter, luminescence, 24 h. Potency, µM (series often up to 57 µM), without a hit: at the top dose activity change, negative = inhibition, usual class: inhibitors. 360,000 tested, 0.72% active; note: potency is the fitted concentration of half-maximal effect; % is set by controls: 0 for no effect and ±100 for the full control effect; nearly all actives have a fitted effect of over 55% in size
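ATXN2-luciferase reporter cells (luciferase flanked by upstream and downstream ATXN2 gene portions) were treated 24 h at 37 °C with compounds at up to 57 uM. SteadyGlo luminescence gave expression; GF-AFC fluorescence gave viability.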
SW480 rereplic: induces DNA re-replication in SW480 colon adenocarcinoma cells | SW480 DNA re-replication, Hoechst DNA content imaging, 48 h | Potency, µM (titrated, usually from 46.1 µM), for the others: at the highest dose re-replication activation, actives largely listed as activators | 340,000 tested, 1.8% active | AID 624297; note: potency is the fitted concentration of half-maximal effect; % of control where 0% means no effect; nearly all actives have a fitted effect of over 55% in size
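Cells (250 per well) received 23 nL compound or DMSO by pin tool and were kept 48 hr at 37 C, 5% CO2. Nuclei were then stained with Hoechst for 40 min and scanned for DNA content.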
PINK1 expr mod: PINK1 expression modulation; PINK1 immunofluorescence, high-content cytometry, 24 h; Potency, µM (doses to about 76.6 µM), for inactives: at the highest dose activation (PINK1 increase), most hits filed as activators; 410,000 tested, 0.2% active; AID 624263; active = well fitted activation curve with a large enough effect; inconclusive = small, poorly fitted or top-dose-only effect; cell line not stated here; note: potency is the fitted concentration of half-maximal effect; % of control where 0% means no effect; nearly all actives have a fitted effect of over 65% in size
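Stable cell line treated 24 h with compounds at 5 concentrations (CCCP controls), then fixed and immunostained for PINK1 plus nuclear and cell stains; PINK1 immunofluorescence quantified by laser-scanning microplate cytometry.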
* hit, by the source's call; [ ] = another dose, or the depositor's remark. Shown are actives, neighbours in structure and some others; about 7.1% of the full set was active somewhere. Unless noted, calls come from the whole dose curve; as a rule, active = well fitted curve in the direction sought with a large enough effect; inconclusive = small, poorly fitted or top-dose-only effect, or another doubt; inactive = no such curve, though single readings can be large; an effect the other way counts as inactive or inconclusive.

What do the screens show for `CON=C(C(=O)N[C@@H]1C(=O)N2C(C(=O)O)=C(CSC(=O)c3ccco3)CS[C@H]12)c1csc(N)n1`?
ATXN2 expr inh: 2%

What do the screens show for `C=C1C=C(C(F)F)n2ncc(C(=O)NC(C)CC)c2N1` (centres undefined)?
PINK1 expr mod: 2%

Results for O=C(Nc1cccn(Cc2c(Cl)cccc2Cl)c1=O)c1ccc(Cl)cc1Cl ?
S2 tox: inactive; MCF10A rereplic: 15%; IL-1B inflam inh: -59*; ATXN2 expr inh: -20%; SW480 rereplic: 24%; PINK1 expr mod: 8%[38.3 µM]

How did COc1ccc(OC)c(-c2ccnc(-n3ncc(C(=O)NC(C)(C)CO)c3C3CC3)n2)c1 do in these assays?
S2 tox: inactive; PINK1 expr mod: 1%

Results for Cc1ccc(C2N=C(Nc3nc4ccccc4o3)NC3=C2C(=O)CC(C)(C)C3)cc1 (centres undefined) ?
PINK1 expr mod: 0%

How did CCCN(CCC)CC(O)Cn1cc(/C=C/C(=O)c2ccc(C)cc2)c2ccccc21 (centres undefined) do in these assays?
S2 tox: inconclusive; ATXN2 expr inh: inconclusive; PINK1 expr mod: -1%

What do the screens show for `Cc1ccc(Sc2nc3ccc(C)cn3c(=O)c2/C=N/O)cc1`?
MCF10A rereplic: 16µM*; IL-1B inflam inh: -6; ATXN2 expr inh: 15%; SW480 rereplic: inconclusive; PINK1 expr mod: 5%

Results for COc1ccccc1OCCNc1nc2c(c(=O)n(C)c(=O)n2C)n1C ?
S2 tox: inactive; MCF10A rereplic: inconclusive; IL-1B inflam inh: 28; ATXN2 expr inh: -1%; SW480 rereplic: inconclusive; PINK1 expr mod: -2%

Results for O=C(O)CCCN1C(=O)/C(=C\c2ccc(-c3nc4ccccc4s3)o2)SC1=S ?
S2 tox: inactive; MCF10A rereplic: inconclusive; IL-1B inflam inh: 19; ATXN2 expr inh: 2%; SW480 rereplic: 23µM*; PINK1 expr mod: 5%

What do the screens show for `O=C(c1ccc2c(c1)OCO2)C1CCCN(Cc2cccn2-c2cccnc2)C1` (centres undefined)?
S2 tox: inactive; MCF10A rereplic: 5%; IL-1B inflam inh: inconclusive; ATXN2 expr inh: -24%; SW480 rereplic: -2%; PINK1 expr mod: 1%

Results for CN(C)C1=NCC(CSC(=N)N)S1 (centres undefined) ?
S2 tox: inconclusive; MCF10A rereplic: inconclusive; IL-1B inflam inh: inconclusive; ATXN2 expr inh: 16%; SW480 rereplic: 8.2µM*; PINK1 expr mod: 1%

How did Cc1ccc(N(CC(=O)NC2CCCC2)C(=O)CCC(=O)Nc2nccs2)c(C)c1 do in these assays?
S2 tox: inactive; MCF10A rereplic: 0%; IL-1B inflam inh: -54*; ATXN2 expr inh: inconclusive; SW480 rereplic: -4%; PINK1 expr mod: 0%

How did N=c1c(C(=O)NC2CCCC2)cc2c(=O)n3ccccc3nc2n1CCCN1CCOCC1 do in these assays?
MCF10A rereplic: inconclusive; IL-1B inflam inh: 31; ATXN2 expr inh: 3%; SW480 rereplic: inconclusive; PINK1 expr mod: 2%

What do the screens show for `Nc1nc(-c2ccccn2)nc(N)c1Cc1ccc(Cl)cc1Cl`?
S2 tox: inactive; MCF10A rereplic: inconclusive; IL-1B inflam inh: -15; ATXN2 expr inh: inconclusive; SW480 rereplic: 10µM*; PINK1 expr mod: 17%

How did Cc1ccc2nc(C3CCCCC3)c(Cc3ccccc3)n2c1 do in these assays?
S2 tox: 13µM*; IL-1B inflam inh: -14; ATXN2 expr inh: inconclusive; PINK1 expr mod: inconclusive

What do the screens show for `CCOC(=O)N1CCC(N(CCOC)C(=O)Nc2ccc(Cl)c(Cl)c2)CC1`?
S2 tox: inactive; MCF10A rereplic: 29%; IL-1B inflam inh: -63*; ATXN2 expr inh: inconclusive; SW480 rereplic: 15%; PINK1 expr mod: 2%[38.3 µM]

How did CCOC(=O)c1sc(=S)n(C)c1NC(=O)c1ccccc1 do in these assays?
S2 tox: inactive; MCF10A rereplic: 0%; IL-1B inflam inh: 15; ATXN2 expr inh: -4%; SW480 rereplic: -3%; PINK1 expr mod: -4%

Results for Cc1nn(C)cc1[C@@H]1C[C@H]2CN(Cc3cccc(Cl)c3)C(=O)[C@]23CCCN13 ?
S2 tox: inactive; MCF10A rereplic: 1%; IL-1B inflam inh: -14; ATXN2 expr inh: 0%; SW480 rereplic: 3%; PINK1 expr mod: 1%

What do the screens show for `CN(C)CCC(=O)c1ccc2c(c1)OCO2`?
S2 tox: inactive; MCF10A rereplic: 7.3µM*; IL-1B inflam inh: -24; ATXN2 expr inh: 6%; SW480 rereplic: inconclusive; PINK1 expr mod: -1%

Results for COc1cccc(Cl)c1NC(=O)N1CCc2c([nH]c3ccccc23)C1C(F)(F)F (centres undefined) ?
S2 tox: inconclusive; MCF10A rereplic: 5.8µM*; IL-1B inflam inh: -8; ATXN2 expr inh: inconclusive; SW480 rereplic: inconclusive; PINK1 expr mod: inconclusive

How did Cc1nc(-c2ccc(Cl)cc2)sc1CCNC(=O)C(=O)Nc1ccc2c(c1)OCO2 do in these assays?
S2 tox: inconclusive; ATXN2 expr inh: 8%; PINK1 expr mod: 1%

What do the screens show for `O=S(=O)(c1ccc(NC(=S)NC23CC4CC(CC(C4)C2)C3)cc1)N1CCCCC1`?
S2 tox: inconclusive; IL-1B inflam inh: -3; PINK1 expr mod: 18µM*

Results for Cc1cc(C)c2c(=O)c3c(oc2c1)C(=O)N(CCCOC(C)C)C3c1ccccc1F (centres undefined) ?
S2 tox: inactive; ATXN2 expr inh: 7%; PINK1 expr mod: 1%

Results for COc1ccccc1NC(=O)c1ccc(NC(=O)c2ccco2)cc1 ?
S2 tox: inactive; MCF10A rereplic: 11%; IL-1B inflam inh: -75*; ATXN2 expr inh: -20%; SW480 rereplic: 16%; PINK1 expr mod: 0%

What do the screens show for `CC(C)(C)c1ccc(-c2noc(CCC(=O)NCc3ccco3)n2)cc1`?
S2 tox: inactive; MCF10A rereplic: inconclusive; IL-1B inflam inh: -57*; SW480 rereplic: 8%; PINK1 expr mod: 0%

Results for c1cn2c(NC3CCCC3)c(-c3ccc(N4CCOCC4)cc3)nc2cn1 ?
MCF10A rereplic: 16%; IL-1B inflam inh: 14; ATXN2 expr inh: 50%; SW480 rereplic: 5%; PINK1 expr mod: 0%

What do the screens show for `c1ccc(CN2CCN(c3ncccn3)CC2)cc1`?
S2 tox: inactive; MCF10A rereplic: inconclusive; IL-1B inflam inh: -4; ATXN2 expr inh: -2%; SW480 rereplic: 0%; PINK1 expr mod: 1%
